Assay outcomes deposited in PubChem BioAssay by Paczesny and Yang Labs, IUPUI and University of Michigan.
ST2 inh: inhibitors of human ST2 (IL1RL1) binding to IL-33, primary screen, biochemical, AlphaLISA; inhibition, % for hits at 17 µM; AlphaLISA ST2-Fc/biotin-IL-33 interaction, 1 h; 78,000 compounds, 2.3% hits; in the data active = inhibition above about 30%
Target sequence (Q01638 whole entry, looked up): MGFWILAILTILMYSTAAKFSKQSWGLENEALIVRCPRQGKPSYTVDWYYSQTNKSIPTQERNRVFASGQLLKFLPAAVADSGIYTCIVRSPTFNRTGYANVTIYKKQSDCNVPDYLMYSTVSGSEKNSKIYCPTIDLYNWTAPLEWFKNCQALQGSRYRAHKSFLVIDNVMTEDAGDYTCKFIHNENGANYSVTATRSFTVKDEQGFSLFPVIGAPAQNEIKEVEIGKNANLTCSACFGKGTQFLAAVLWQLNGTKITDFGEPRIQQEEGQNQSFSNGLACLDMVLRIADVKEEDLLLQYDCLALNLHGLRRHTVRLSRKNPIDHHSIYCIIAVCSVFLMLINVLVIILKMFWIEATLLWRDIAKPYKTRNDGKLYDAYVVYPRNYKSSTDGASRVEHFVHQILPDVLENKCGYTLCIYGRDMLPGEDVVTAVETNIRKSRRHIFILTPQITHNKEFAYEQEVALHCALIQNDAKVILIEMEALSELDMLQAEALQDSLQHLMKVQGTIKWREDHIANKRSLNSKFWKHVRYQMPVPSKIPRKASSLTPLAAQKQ
* marks the source's active call; other numbers are inactive results; i = inactive; ! = not active in a repeat. Many of the other results were omitted from the sample, so hits are more common in it than they were.

SMILES | ST2 inh
CCOc1ccc(S(=O)(=O)Nc2ccc3oc4c(c3c2)C(=O)CCC4)cc1 | i
CC(C)CCC1=NC2(CCN(C(=O)c3cc(F)cc(Cl)c3)CC2)C(=O)N1 | i
Cc1ccc2c3c(c(N)c(=O)[nH]c13)-c1ccccc1C2=O | 51.0%*
Cc1ccc(C(=O)Nc2ccc(S(=O)(=O)NC(C)(C)C)cc2)cc1C | i
CN1CCN(c2nc3c(c(=O)n(C)c(=O)n3C)n2CCSc2ncccn2)CC1 | i
COCCNC(=O)c1cc2cc3ccc(Cl)cc3nc2o1 | i
COc1cc(/C=C2\SC(N)=NC2=O)cc(Br)c1O | i
Cc1cc[n+](C2C(c3ccc([N+](=O)[O-])cc3)C(C#N)=C([S-])NC2(O)C2CC2)cc1 (configuration not stated) | 59.0%*
COc1ccc2nc(NC(=O)/C=C/c3ccc([N+](=O)[O-])cc3)sc2c1 | 31.0%*
CCCCOC(=O)C1=C(C)Nc2nnnn2C1c1c(F)cccc1Cl (configuration not stated) | i
Cc1c(C(=O)O)sc2ncnc(N3CCN(c4ccccc4F)CC3)c12 | i
N#C/C(=C\c1ccc(Cl)cc1)c1nc(-c2ccccc2)cs1 | 51.0%*
COc1ccc(OC)c(NS(=O)(=O)c2ccc(NS(=O)(=O)c3ccc(C)cc3)cc2)c1 | i
O=C(CN1C(=O)/C(=C\c2cccc(Cl)c2)Sc2ccccc21)NCCN1CCCC1 | i
COc1ccc(CCNc2oc(COc3ccc(OC)cc3)nc2C#N)cc1 | 36.0%*
O=C(CCCn1c(=O)c2sccc2n(Cc2ccc(F)cc2)c1=O)NCc1ccco1 | 30.0%*!
Cc1ccc(-n2c(SCC(=O)Nc3ccccc3F)nc3c(c2=O)SCC3)cc1 | 32.0%*
O=C(Nc1nc2ccc(F)cc2s1)c1ccc(S(=O)(=O)N2CCc3ccccc3C2)cc1 | i
O=C(Nc1ccc(Oc2ccccc2)cc1)O[C@@H]1CO[C@H]2[C@@H]1OC[C@@H]2Nc1nccc(-c2cccs2)n1 | 34.0%*
Cc1cc(C)c(S(=O)(=O)N2CCN(c3ccccc3)CC2)cc1C | i
Cc1ccc(-n2c(SCC(=O)Nc3cccc(C(F)(F)F)c3)nc3c(c2=O)SCC3)cc1 | i
O=C(NCCN1CCc2ccccc2C1)c1ccc2c(c1)ncn2C1CCCC1 | i
O=[N+]([O-])c1cccc(N=Cc2nc(-c3ccccc3)oc2O)c1 | i
O=C(N[C@H]1CCN2C(=O)N(c3cccc(C(F)(F)F)c3)C(=O)[C@@H]2C1)c1ccncc1 | 56.0%*
O=C1C2C(c3ccccc3O)NC(Cc3cnc[nH]3)(C(=O)O)C2C(=O)N1Cc1ccccc1 (configuration not stated) | i
SMILES | ST2 inh
C=CCC(=O)N1CCC2(CCCN(CCc3ccccc3)C2)C1 (configuration not stated) | i
COc1ccc(CN(C)C2CCCCC2)c(OC)c1OC | i
CCc1ccccc1NC(=O)CSc1nc2ccccc2c(=O)n1CCc1ccccc1 | i
COc1ccc2nc3oc(C(=O)Nc4ccc5c(c4)OCCO5)cc3cc2c1 | 36.0%*
Cc1nnc(SCC(=O)NCc2cccc(-c3ccccc3)c2)s1 | i
Cc1nnsc1CNc1nc(-c2cccnc2)nc2c1cnn2C | i
O=C(NCCCN1CCCC1)c1cc2cc3ccc(Cl)cc3nc2o1 | i
O=C(Nc1ccc(Cl)cc1)Nc1ccc(Cl)cc1Cl | i
CCOc1ccc2c(c1)C(=O)c1cc(OCC)ccc1-2 | 46.0%*
O=C(NCCSc1ccccc1)c1ncn[nH]1 | i
COc1ccc(NC(=O)CC2OCCN(C)C2=O)cc1 (configuration not stated) | i
O=C(COc1ccc([N+](=O)[O-])cc1)NCc1ccccc1 | i
COc1ccc(Br)cc1C1C(C#N)=C(N)Oc2c1c(C)nn2-c1ccccc1 (configuration not stated) | i
CSc1cccc(NS(=O)(=O)c2c(C)[nH]c(=O)[nH]c2=O)c1 | i
O=C(c1ccc(-c2ccccc2)cc1)C1CCCN(C(=O)CSc2ncccn2)C1 (configuration not stated) | i
O=C1CCc2nc3sc4c(c3c(=O)n2N1)CCCC4 | i
Cc1ccc(-c2nc3cc(Cl)ccc3o2)cc1NC(=O)c1ccco1 | i
COc1cc(OC)cc(C(=O)N2CCN=C2SCc2ccc(C)cc2)c1 | i
COc1cccc(NC(=O)c2nn(-c3ccc(Cl)cc3)c(=O)c3ccccc23)c1 | i
CC(=O)N1c2ccccc2NC2=C(C(=O)CC(c3cccc([N+](=O)[O-])c3)C2)C1c1ccco1 (configuration not stated) | i
COc1ccc(NC2=CC(=NS(=O)(=O)c3ccc(C)cc3)c3ccccc3C2=O)cc1 | 92.0%*
Cc1cc(-c2cc(N)nc3[nH]ccc23)cnc1N | i
CCC(Cn1ccnc1)NC(=O)c1ccc2c(c1)nnn2C (configuration not stated) | i
O=C(O)c1sc2cc([N+](=O)[O-])ccc2c1Cl | i
COc1ccc(S(=O)(=O)N=C2C(C)=CC(=O)C=C2C)cc1 | i
SMILES | ST2 inh
COc1cc2c(cc1OC)C(C(=O)N1CCCCCC1)C1c3ccccc3CCN1C2=O (configuration not stated) | i
Cn1c(=O)c2c(nc(CN3CCN(c4ccc(F)cc4)CC3)n2CC(N)=O)n(C)c1=O | i
O=C1NC(=Nc2ccccc2)S/C1=C/c1cc(Br)ccc1O | 36.0%*
CN1CCN(C(=O)CN2CCCCCCC2)CC1C(=O)O (configuration not stated) | i
Cc1ccc(CN2CCN(c3cncc(C(N)=O)n3)CC2)c2cccnc12 | i
Cc1cccc(NC(NC(=O)CN2C(=O)c3ccccc3S2(=O)=O)C(Cl)(Cl)Cl)c1 (configuration not stated) | i
O=C(CCOc1ccccc1)N1CC[C@H]2[C@H](CCCN2C(=O)Cc2ccc(F)c(F)c2F)C1 | i
COc1ccc(I)c(OC)c1 | i
CCSC1=N/C(=C\c2ccc(N(CC)CC)cc2OC)C(=O)S1 | 65.0%*
O=C(C[C@@H]1O[C@H](CNCc2cccc(Cl)c2)[C@@H](O)[C@H]1O)NCc1ccc(F)cc1 | i
O=C(COc1ccccc1F)Nc1c(C(=O)Nc2ccc(F)cc2)oc2ccccc12 | i
Cc1cccc(-c2nc(NCc3ccc4c(c3)OCO4)c3ccccc3n2)c1 | i
O=[N+]([O-])c1ccc(N2CCN(S(=O)(=O)c3ccccc3)CC2)cc1NCC1CCCO1 (configuration not stated) | i
CN(C)CCCNC(=O)C1(O)c2ccccc2NC(=O)N1c1ccccc1 (configuration not stated) | i
CCOc1ccc(-c2nc3s/c(=C\c4ccc(Cl)cc4)c(=O)n3n2)cc1 | i
CC(C)(C)CC(=O)Nc1ccc([N+](=O)[O-])cc1 | i
O=C(O)C1CCCCC1C(=O)NCCC1=CCCCC1 (configuration not stated) | i
COC(=O)c1c(NC(=O)c2ccc(F)cc2)sc2c1CCN(C(C)C)C2 | i
CCNc1ccc(Cl)cc1[N+](=O)[O-] | 31.0%*
COc1ccc(C(=O)Nc2ccccc2N)cc1 | i
Cc1ccc[n+](C2C(c3ccc([N+](=O)[O-])cc3)C(C#N)=C([S-])NC2(O)C2CC2)c1 (configuration not stated) | 50.0%*
N#C/C(=C\c1cccc(Br)c1)c1nc2ccccc2[nH]1 | i
